Source: PubChem BioAssay (NCI)
Several values for one entry are separate records, joined by “and”; a condition that tells them apart may be missing. Identical values can stand only once. Compounds without any hit were thinned out: in the full panel of roughly 83,000, 20% have a hit.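 The test compound was applied at a single concentration to cells in 96-well plates for 48 hours, and percent growth was recorded.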 Activity calls are given as the source filed them. Rule for the calls: active = growth percent below 10; inactive = the rest.

Columns and labels:
Test in all cases: NCI-60 one-dose screen, 48 h (100 = growth as untreated, 0 = no growth, -100 = all killed)
Details in all cases: 10 µM unless noted
NCI-H23 lung = test system: NCI-H23 lung
NCI-H226 lung = test system: NCI-H226 lung
NCI-H322M lung = test system: NCI-H322M lung
HOP-62 NSCLC = test system: HOP-62 NSCLC
NCI-H460 lung = test system: NCI-H460 lung
HOP-92 NSCLC = test system: HOP-92 NSCLC
NCI-H522 lung = test system: NCI-H522 lung
A549/ATCC NSCLC = test system: A549/ATCC NSCLC
786-0 renal = test system: 786-0 renal
COLO 205 colon = test system: COLO 205 colon
DU-145 prostate = test system: DU-145 prostate
K-562 leukemia = test system: K-562 leukemia
MALME-3M melanoma = test system: MALME-3M melanoma
MDA-MB-231 breast = test system: MDA-MB-231 breast
RXF 393 renal = test system: RXF 393 renal
SF-268 CNS = test system: SF-268 CNS
SF-295 CNS = test system: SF-295 CNS
SF-539 CNS = test system: SF-539 CNS
UACC-257 melanoma = test system: UACC-257 melanoma
M14 melanoma = test system: M14 melanoma

Measured: growth

O=[P+](O)c1cccnc1
inactive: NCI-H23 lung 103% | NCI-H226 lung 105% | NCI-H322M lung 94.9% | HOP-62 NSCLC 90.3% | NCI-H460 lung 107% | HOP-92 NSCLC 109% | NCI-H522 lung 75.7% | A549/ATCC NSCLC 101% | 786-0 renal 98.2% | COLO 205 colon 102% | DU-145 prostate 114% | K-562 leukemia 99.1% | MALME-3M melanoma 106% | MDA-MB-231 breast 107% | RXF 393 renal 114% | SF-268 CNS 98.2% | SF-295 CNS 103% | SF-539 CNS 105% | UACC-257 melanoma 104% | M14 melanoma 106%

CN(C)c1ccc(N)cc1
inactive: NCI-H23 lung 96.6% and 10.7% | NCI-H226 lung 101% and 82.3% | NCI-H322M lung 95.3% and 111% | HOP-62 NSCLC 93.7% and 47.1% | NCI-H460 lung 103% and 54.2% | HOP-92 NSCLC 98.1% and 41.6% | NCI-H522 lung 85.1% | A549/ATCC NSCLC 97.2% and 33.1% | 786-0 renal 109% | COLO 205 colon 103% and 43.1% | DU-145 prostate 113% and 58.4% | K-562 leukemia 83.7% and 44.9% | MALME-3M melanoma 115% and 95.7% | MDA-MB-231 breast 88% and 58.6% | RXF 393 renal 109% and 84.7% | SF-268 CNS 97.9% and 65.8% | SF-295 CNS 110% and 59.9% | SF-539 CNS 104% and 67% | M14 melanoma 101%
92.5% (inactive) and 4.45% (active): UACC-257 melanoma

CCOC(=O)c1cncn1C(C)c1ccccc1 (stereo not given)
inactive: NCI-H23 lung 118% | NCI-H226 lung 105% | NCI-H322M lung 101% | HOP-62 NSCLC 97.7% | NCI-H460 lung 118% | HOP-92 NSCLC 95.8% | NCI-H522 lung 94.3% | A549/ATCC NSCLC 103% | 786-0 renal 97% | COLO 205 colon 109% | DU-145 prostate 120% | K-562 leukemia 96.7% | MALME-3M melanoma 109% | MDA-MB-231 breast 112% | RXF 393 renal 103% | SF-268 CNS 113% | SF-295 CNS 104% | SF-539 CNS 107% | UACC-257 melanoma 103% | M14 melanoma 103%

Cc1cc(Br)c([N+](=O)[O-])cc1[N+](=O)[O-]
inactive: NCI-H23 lung 98.6% | NCI-H226 lung 95.5% | NCI-H322M lung 132% | HOP-62 NSCLC 100% | NCI-H460 lung 97.5% | HOP-92 NSCLC 134% | A549/ATCC NSCLC 101% | 786-0 renal 103% | COLO 205 colon 72.9% | DU-145 prostate 89.4% | K-562 leukemia 75% | MALME-3M melanoma 128% | MDA-MB-231 breast 97.8% | RXF 393 renal 103% | SF-268 CNS 97.2% | SF-295 CNS 114% | SF-539 CNS 97.9% | UACC-257 melanoma 98.7% | M14 melanoma 96.2%
active: NCI-H522 lung -28%

Clc1ccc(COC(Cn2ccnc2)c2ccc(Cl)cc2Cl)c(Cl)c1 (stereo not given)
-1.54% (active) and 14.5% (inactive): HOP-92 NSCLC
inactive: NCI-H23 lung 40.6% and 25.2% | NCI-H226 lung 68.3% and 75.9% | NCI-H322M lung 94.1% and 85.6% | HOP-62 NSCLC 71.3% and 84.9% | NCI-H460 lung 56.8% and 55.9% | NCI-H522 lung 39% and 41.5% | A549/ATCC NSCLC 37.3% and 12.5% | 786-0 renal 48.9% and 49.6% | COLO 205 colon 57.2% and 57.9% | DU-145 prostate 76.8% and 69.8% | K-562 leukemia 25.5% and 13.7% | MALME-3M melanoma 56.1% and 75.3% | MDA-MB-231 breast 49.5% and 66.9% | RXF 393 renal 72.1% and 10.9% | SF-268 CNS 70.2% and 77.8% | SF-295 CNS 30.4% and 51.3% | SF-539 CNS 80.4% and 70.1% | UACC-257 melanoma 61.2% and 48% | M14 melanoma 29.2%

COc1cc2c(cc1OC)-c1c3c(cc4c1[C@@H](C2)N(C)CC4)OCO3
inactive: NCI-H23 lung 51.3% | NCI-H226 lung 51% | NCI-H322M lung 36.9% | HOP-62 NSCLC 44.3% | NCI-H460 lung 17.3% | A549/ATCC NSCLC 53.3% | 786-0 renal 40.2% | COLO 205 colon 31.4% | DU-145 prostate 45.3% | K-562 leukemia 13.1% | MALME-3M melanoma 54.3% | MDA-MB-231 breast 55.1% | RXF 393 renal 35.2% | SF-268 CNS 50.5% | SF-295 CNS 51.6% | SF-539 CNS 34.1% | UACC-257 melanoma 35.5% | M14 melanoma 54.9%
active: HOP-92 NSCLC 6.02% | NCI-H522 lung 5.61%

COC1C(O)CC(OC2CC(Oc3cc4cc5c(c(O)c4c(O)c3C)C(=O)[C@@H](OC3CC(OC4CC(OC6CC(C)(O)C(OC(C)=O)C(C)O6)C(O)C(C)O4)C(O)C(C)O3)[C@H]([C@H](OC)C(=O)[C@@H](O)[C@@H](C)O)C5)OC(C)C2OC(C)=O)OC1C (stereo not given in full)
active: NCI-H23 lung -44.1% | NCI-H226 lung -10.6% | NCI-H322M lung -2.53% | HOP-62 NSCLC -11.7% | NCI-H460 lung -25.7% | HOP-92 NSCLC -19.7% | NCI-H522 lung -50.6% | A549/ATCC NSCLC -64.2% | 786-0 renal 1.26% | COLO 205 colon -57.6% | DU-145 prostate -18.3% | K-562 leukemia -14.9% | MALME-3M melanoma -91.6% | MDA-MB-231 breast -8.36% | RXF 393 renal -49.6% | SF-268 CNS -10.5% | SF-295 CNS -16.2% | SF-539 CNS -73.9% | UACC-257 melanoma -31.7% | M14 melanoma -86.3%
